A selection: hits, their analogues and other compounds. The true share with any hit is near 1.6%.
KCNQ2 enhance = KCNQ2 (rat) channel potentiation; hit rate 0.54% among 310,000; CHO-K1 KCNQ2, FluxOR thallium flux fluorescence; active compounds read high; B-score at 10 µM; O88943;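 active = fluorescence ratio B-score at least 3 SD of library B-scores, with initial fluorescence B-score within 3 of them, cut at about 5.3 in these data; same plate scores as AID 2156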;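 also: B-score of peak minus minimum over baseline fluorescence ratio after K+ and Tl+ stimulus; positive B-score means potentiation of KCNQ2 with more thallium influx and brighter signal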
KCNQ2 block = KCNQ2 (rat) channel inhibition; O88943; CHO-K1 KCNQ2, FluxOR thallium flux, 20 min; active compounds read low; B-score at 10 µM; hit rate 1.1% among 310,000; AID 2156;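 active = fluorescence ratio B-score at most minus 3 library SDs, with starting brightness B-score within 2 library SDs, cut at about -5.5 in these data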
Kir21 conf inh = confirmation of mouse Kir2.1 potassium channel inhibitors; shares compounds with KCNQ2 enhance; Kir2.1-expressing cells, FluxOR thallium flux fluorescence; active compounds read low; Tl flux remaining, % of negative control (active compounds read low), % at 10 µM; hit rate 41% among 2,300;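 active = Primary-screen hit whose thallium flux fell at least 3 control SD below untreated wells in both duplicates, with normal baseline fluorescence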;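 also: 0% = blank wells without stimulus and 100% = stimulated no-compound controls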
HEK293 ctr = parental HEK293 activity in Kir2.1 inhibitor counter-screen; shares compounds with KCNQ2 enhance; parental HEK293 cells, FluxOR thallium flux fluorescence; 0% = unstimulated blank wells; FluxOR signal as % of negative control (100 = no effect), % at 10 µM; hit rate 19% among 2,300; AID 2105;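 active = dye signal at least 3 control SD above or below untreated wells in both duplicates, raw fluorescence within 3, either direction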;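 also: percent is based on the flux ratio of peak minus minimum fluorescence over baseline F0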
An asterisk follows results filed as active; i = inactive; . = no result given.

SMILES	KCNQ2 enhance	KCNQ2 block	Kir21 conf inh	HEK293 ctr
O=C(Oc1cccc(OC(=O)c2ccco2)c1)c1ccco1	0.44	i	51.0%*	i
c1cnc(N2CCN(Cc3c[nH]c4ccccc34)CC2)nc1	.	i	.	.
COc1ccc(N2CCC(CNC(=O)Nc3ccc(C)c(C)c3)C2)cc1 (configuration not stated)	1.19	i	.	.
CC(=O)N1CCN(S(=O)(=O)c2cccc(C(=O)Nc3ccccc3N3CCCC3)c2)CC1	0.21	i	.	.
CC(C)c1ccc2oc(=O)cc(CN3CCCCC3)c2c1	.	i	.	.
CC1CCCCN1C(=O)c1c([N+](=O)[O-])cnn1C (configuration not stated)	.	i	.	.
CC(C)N1CCc2c(sc(NC(=O)c3nc4ccccc4s3)c2C(N)=O)C1	.	i	.	.
COc1cc(CN(C)CCc2ccccc2)ccc1OCc1ccccc1	.	i	16.5%*	i
Cc1ccc(C)c(CN2CCCN(Cc3cc(C)ccc3C)S2(=O)=O)c1	.	i	.	.
Cc1cccc(NC(=O)C2Cc3ccccc3CN2C(=O)OCc2ccccc2)c1C (configuration not stated)	.	i	.	.
CCOC(=O)c1c(/N=C/C2=C(O)CC(C)(C)CC2=O)sc(C(C)=O)c1C	.	i	.	.
COc1ccc(CC(=O)NC2CCSc3ccccc32)c(OC)c1 (configuration not stated)	.	i	72.0%*	i
OC(COc1ccc(Cl)cc1Cl)CN1CCc2ccccc2C1 (configuration not stated)	.	i	39.5%*	i
Cc1csc(SCC(=O)NCc2ccccc2Cl)n1	1.37	i	.	.
CC(C)(C)c1ccccc1OCCCCCn1ccnc1	-6.07	-6.07*	39.0%*	i
Cc1cc2ccc3ccccc3c2cc1CN(C)C	.	i	13.0%*	i
Clc1ccc(OCCCNCc2ccccc2)c2ccccc12	-7.61	-7.61*	13.5%*	73.5%*
CC(=O)Nc1ccc2c(c1)CCc1ccccc1-2	.	i	.	.
Cc1c(C)n(Cc2ccccc2)c2ccc(C(=O)OCCCN(C)C)cc12	.	i	24.5%*	i
Cc1cc(C)c(OCCCCNCc2ccccc2)c(Cl)c1	.	i	12.0%*	i
COc1ccc(CCNC(=O)CSc2nnc(-c3ccccc3)c3ccccc23)cc1OC	.	i	.	.
Cc1cc(S(=O)(=O)N2c3ccc(F)cc3CCC2C)ccc1-n1cnnn1 (configuration not stated)	1.16	i	.	.
COc1ccc(CN2CCCC(C(=O)c3ccc4c(c3)OCO4)C2)c(F)c1 (configuration not stated)	.	i	56.5%*	i
COc1ccc(-c2nc(CS(=O)CC(=O)NCc3ccc4c(c3)OCO4)c(C)o2)cc1OC (configuration not stated)	0.85	i	.	.
Fc1ccc(C(CCNCc2ccccn2)c2ccc(Cl)cc2)cc1 (configuration not stated)	.	i	33.5%*	i
SMILES	KCNQ2 enhance	KCNQ2 block	Kir21 conf inh	HEK293 ctr
Cc1ccccc1OCc1nc2ccccc2c(=O)n1/N=C/c1cn[nH]c1-c1ccccc1	.	i	.	.
COc1cc(CNCc2ccccn2)ccc1OCc1c(Cl)cccc1Cl	0.47	i	40.5%*	i
O=C(NCC(c1ccco1)N1CCc2ccccc21)C(=O)Nc1ccccc1F (configuration not stated)	.	i	.	.
CCCCNCc1cc(Br)c(OCc2cccs2)c(OC)c1	.	i	19.5%*	i
Oc1c(Cl)cc(Cl)cc1CNc1ccccn1	.	i	.	.
CCOC(=O)N1CCC(NC(=O)c2cc(COc3ccccc3SC)on2)CC1	.	i	.	.
O=C(Nc1ccon1)Nc1cc(Cl)ccc1Cl	.	i	.	.
COc1ccccc1C(CNC(=O)c1ccc(NS(=O)(=O)c2ccc3c(c2)OCCO3)cc1)N(C)C (configuration not stated)	.	i	.	.
CC(C)CCN1C(Nc2ccccc2)=NC[C@@H]1Cc1ccccc1	.	i	.	.
Cc1ccc(CSc2nnc(CCNC(=O)OC(C)(C)C)o2)cc1	.	i	29.0%*	i
Cc1ccccc1C(=O)c1cccn1CC(=O)NCC(C)c1ccccc1 (configuration not stated)	0.69	i	65.5%*	i
CN(C)CCOc1ccc(C(C)(C)c2ccccc2)cc1	.	i	.	.
O=c1[nH]cnc2scc(-c3ccsc3)c12	2.27	i	.	.
C/C(=N\NC(N)=S)c1ccccc1	.	i	.	.
O=C(Nc1cc(C(F)(F)F)ccc1Cl)C(Sc1ccccn1)c1ccccc1 (configuration not stated)	.	i	.	.
CC1CCN(CC(O)CN2c3ccccc3Sc3ccccc32)CC1 (configuration not stated)	.	i	.	.
COc1ccc(CCC(C)NCc2cccc(Br)c2)cc1 (configuration not stated)	.	i	24.0%*	i
